Our source for the inhibition values is PubChem BioAssay.

Assay [1] deals with Nuclear receptor coactivator 3 (Homo sapiens) (UniProt Q9Y6Q9). The experiment in a line: NCOA3 GAL4-fusion reporter inhibition – cell-based, luminescence, quadruplicate, confirmation (AID 588792;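 active = mean inhibition over 43.08%, the solvent-only control mean plus 3 SD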;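 also: 0% = DMSO treated cells and 100% = gossypol at 36 µM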). Conditions: HEK293 GAL4-SRC3 luciferase reporter, at 3.6 µM, hits give high values. (In general: In a reporter assay the amount or activity of a reporter protein is the signal.)
Assay [2] deals with transactivating tegument protein VP16 (Human herpesvirus 1), Gal4-VP16 luciferase reporter. The experiment in a line: repression of VP16-driven luciferase reporter – cell-based, luminescence, high throughput, counter-screen for SRC3 inhibitor project (AID 588794; in the data active = inhibition above about 30%). The note with it: mammalian cells, at 3.6 µM, hits give high values.
In assay [3] the target is Nuclear receptor coactivator 1 (Homo sapiens) (UniProt Q15788). Nature of the assay: NCOA1 GAL4-fusion reporter inhibition – cell-based, luminescence, quadruplicate, confirmation (AID 588820;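 active = mean inhibition above 46.68%, the untreated control wells mean plus 3 SD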;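 also: 0% = DMSO wells and 100% = gossypol 36 µM treated wells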). The note with it: HEK293 GAL4-SRC1 luciferase reporter, at 3.6 µM, hits give high values.
Assay [4] is described as follows: repression of VP16-driven luciferase reporter – cell-based, luminescence, high throughput, counter-screen for SRC1 inhibitor project (AID 588824). The note with it: cell-based VP16 transactivation luciferase luminescence; at 3.6 µM; hits give high values.
The nature of assay [5]: StAR promoter reporter inhibitors, counter-screen for LRH-1 inverse agonist project, cell-based, luminescence, high throughput (AID 651611; in the data active = inhibition above about 28%). The note with it: StAR promoter luciferase reporter counterscreen, at 3.6 µM, hits give high values. On the technique in general: Counterscreens check selectivity or assay interference.
Assay [6] concerns the target Nuclear receptor subfamily 5 group A member 2 (Homo sapiens) (UniProt O00482). The experiment in a line: NR5A2 activity suppression in reporter cells – cell-based, luminescence, confirmation (AID 651613; in the data active = inhibition above about 42%;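 also: HEK293T cells co-transfected with LRH-1 and StAR promoter luciferase reporter; 0% = vehicle wells and 100% = parental cells lacking receptor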). Conditions: cell-based LRH-1 luciferase reporter, inverse agonism; at 3.6 µM; hits give high values.
Assay [7] deals with Steroidogenic factor 1 (Homo sapiens) (UniProt Q13285). Nature of the assay: inverse agonism at SF1 nuclear receptor – cell-based, luminescence, high throughput, counter-screen for LRH-1 inverse agonist project (AID 651614; in the data active = inhibition above about 44%;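 also: cells cotransfected with StAR promoter reporter and SF1 expression vector; 0% = vehicle on cells with receptor and 100% = vehicle on cells lacking receptor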). The note with it: cell-based SF1 luciferase reporter, at 3.6 µM, hits give high values.
Assay [8] in a line: compounds suppressing VP16-driven luciferase signal – cell-based, luminescence, high throughput, counter-screen for LRH-1 inverse agonist project (AID 651615; in the data active = inhibition above about 33%). The note with it: Gal4-VP16 luciferase reporter cells, at 3.6 µM, hits give high values.
For assay [9], the target named is Photoreceptor-specific nuclear receptor (Homo sapiens) (UniProt Q9Y5X4). The experiment in a line: retest of NR2E3-NCOR disrupting agonists – cell-based, luminescence, CHO-S two-hybrid, confirmation (AID 624378;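 active = average inhibition above a cutoff equal to the mean inhibition of all tested compounds plus one SD, cut at about 70% in these data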;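 also: 0% = DMSO in NR2E3 cells and 100% = DMSO in cells lacking NR2E3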). Conditions: CHO-S mammalian two-hybrid NR2E3-NCOR, luciferase luminescence; at 3.98 µM; hits give high values.
A short description of assay [10]: nonselective effects on VP16 transactivation – cell-based, luminescence, CHO-S, high throughput, counter-screen for NR2E3 agonist project, confirmation (AID 624379;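 active = mean inhibition above a cutoff equal to the average over all tested compounds plus one standard deviation, cut at about 70% in these data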;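 also: 0% = DMSO with VP16-transfected cells and 100% = DMSO with cells lacking VP16; higher means less reporter light so more repression of VP16 activity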). Conditions: CHO-S GAL4-VP16 luciferase reporter, at 3.98 µM, hits give high values.
In assay [11] the test system is transactivating tegument protein VP16 (Human herpesvirus 1). The experiment in a line: compounds suppressing VP16-driven luciferase signal – cell-based, luminescence, single concentration, counter-screen for SRC2 inhibitor project (AID 652007; in the data active = inhibition above about 36%). Conditions: cell-based VP16 transactivation luciferase reporter, at 8.9 µM, hits give high values.
For assay [12], the target named is Nuclear receptor coactivator 2 (Homo sapiens) (UniProt Q15596). Nature of the assay: inhibition of GAL4-SRC2 driven luciferase expression – cell-based, luminescence, HEK293, triplicate, confirmation (AID 652008;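 active = mean inhibition above 46.5%, the solvent-only control mean plus 3 SD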;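 also: 0% = DMSO-treated cells and 100% = Gossypol at 36 µM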). The note with it: HEK293 GAL4-SRC2 luciferase reporter, at 8.9 µM, hits give high values.
A short description of assay [13]: VP16-driven transactivation reporter suppression – cell-based, luminescence, HEK293, counter-screen for COUP-TFII antagonist project (AID 687007; in the data active = inhibition above about 13%). The note with it: HEK293 Gal4-VP16 luciferase reporter, at 8.5 µM, hits give high values.
For assay [14], the target named is COUP transcription factor 2 (Homo sapiens) (UniProt P24468). The experiment in a line: retest of COUP-TFII reporter suppressors – cell-based, luciferase reporter, HEK293, triplicate, confirmation (AID 687008;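 active = mean inhibition over three repeats above a set limit taken from the earlier primary screen, cut at about 38% in these data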;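 also: 100% = cells given the luciferase reporter alone without the COUP-TF2 vector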). The note with it: HEK293 NGFI-A luciferase reporter, luminescence; at 8.5 µM; hits give high values.
Assay [15] deals with Galanin receptor type 2 (Homo sapiens) (UniProt O43603). Nature of the assay: blockers of human galanin receptor 2 – cell-based, confirmation (AID 866; in the data active = inhibition above about 27%;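 also: cells stimulated with galanin at about its EC80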). The note with it: GALR2-expressing cells, antagonist mode, at 4 µM, hits give high values.
Assay [16] in a line: nonspecific BLA reporter inhibition – CHO NFAT-bla cells, FRET readout, counter-screen for GALR2 antagonist project, confirmation (AID 867;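 active = inhibition above the mean inhibition across tested compounds plus 3 SD, cut at about 27% in these data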;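 also: 0% = 500 nM thapsigargin stimulated wells and 100% = unstimulated BSA only wells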). The note with it: beta-lactamase FRET, thapsigargin-stimulated, at 4.2 µM, hits give high values.
Assay [17] deals with Receptor-interacting serine/threonine-protein kinase 2 (Homo sapiens) (UniProt O43353). Nature of the assay: inhibitors of RIPK2 association with NOD2 – fluorescence, CHO cells, BLA complementation, triplicate, confirmation (AID 624370;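 active = mean inhibition across replicates above a set limit taken from the earlier primary screen, cut at about 21% in these data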;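 also: 0% = DMSO-only wells and the high end = clavulanate BLA-blocked wells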). Conditions: CCF4 FRET, at 4.98 µM, hits give high values.
Assay [18] in a line: BLA reporter readout interference – cell-based, CHO-K1 CMV-bla, CCF4 FRET, fluorescence, artefact control for NOD2-RIPK2 interaction inhibitor project, confirmation (AID 624371;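 active = mean inhibition above the low-control mean inhibition plus three low-control SD, cut at about 11% in these data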;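 also: 0% = DMSO only wells and 100% = clavulanate high control wells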). Conditions: CCF4 FRET ratio, counterscreen, at 4.98 µM, hits give high values.

Molecules are shown by their SMILES. Unmarked numbers belong to inactive results. This is one part of the list. The source made the active and inactive calls. Rule as the data show it, unless noted: active = inhibition above about 25%; inactive = the rest.

Sequence of Steroidogenic factor 1 (Homo sapiens) (Q13285 whole entry, looked up, the tested form may be a part): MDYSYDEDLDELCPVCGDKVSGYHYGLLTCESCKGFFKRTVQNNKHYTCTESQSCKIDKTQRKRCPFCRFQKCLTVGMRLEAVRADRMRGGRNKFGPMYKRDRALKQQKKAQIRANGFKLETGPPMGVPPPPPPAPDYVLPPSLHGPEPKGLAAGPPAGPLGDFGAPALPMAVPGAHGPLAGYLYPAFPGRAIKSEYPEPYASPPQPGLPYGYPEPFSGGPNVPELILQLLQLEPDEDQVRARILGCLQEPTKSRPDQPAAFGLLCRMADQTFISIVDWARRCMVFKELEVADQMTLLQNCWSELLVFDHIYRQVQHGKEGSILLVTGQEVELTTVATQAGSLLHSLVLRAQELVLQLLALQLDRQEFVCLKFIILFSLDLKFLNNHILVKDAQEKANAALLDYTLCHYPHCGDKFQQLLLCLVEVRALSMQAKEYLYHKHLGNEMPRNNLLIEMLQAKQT
Sequence of Nuclear receptor coactivator 3 (Homo sapiens) (Q9Y6Q9 whole entry, looked up, the tested form may be a part): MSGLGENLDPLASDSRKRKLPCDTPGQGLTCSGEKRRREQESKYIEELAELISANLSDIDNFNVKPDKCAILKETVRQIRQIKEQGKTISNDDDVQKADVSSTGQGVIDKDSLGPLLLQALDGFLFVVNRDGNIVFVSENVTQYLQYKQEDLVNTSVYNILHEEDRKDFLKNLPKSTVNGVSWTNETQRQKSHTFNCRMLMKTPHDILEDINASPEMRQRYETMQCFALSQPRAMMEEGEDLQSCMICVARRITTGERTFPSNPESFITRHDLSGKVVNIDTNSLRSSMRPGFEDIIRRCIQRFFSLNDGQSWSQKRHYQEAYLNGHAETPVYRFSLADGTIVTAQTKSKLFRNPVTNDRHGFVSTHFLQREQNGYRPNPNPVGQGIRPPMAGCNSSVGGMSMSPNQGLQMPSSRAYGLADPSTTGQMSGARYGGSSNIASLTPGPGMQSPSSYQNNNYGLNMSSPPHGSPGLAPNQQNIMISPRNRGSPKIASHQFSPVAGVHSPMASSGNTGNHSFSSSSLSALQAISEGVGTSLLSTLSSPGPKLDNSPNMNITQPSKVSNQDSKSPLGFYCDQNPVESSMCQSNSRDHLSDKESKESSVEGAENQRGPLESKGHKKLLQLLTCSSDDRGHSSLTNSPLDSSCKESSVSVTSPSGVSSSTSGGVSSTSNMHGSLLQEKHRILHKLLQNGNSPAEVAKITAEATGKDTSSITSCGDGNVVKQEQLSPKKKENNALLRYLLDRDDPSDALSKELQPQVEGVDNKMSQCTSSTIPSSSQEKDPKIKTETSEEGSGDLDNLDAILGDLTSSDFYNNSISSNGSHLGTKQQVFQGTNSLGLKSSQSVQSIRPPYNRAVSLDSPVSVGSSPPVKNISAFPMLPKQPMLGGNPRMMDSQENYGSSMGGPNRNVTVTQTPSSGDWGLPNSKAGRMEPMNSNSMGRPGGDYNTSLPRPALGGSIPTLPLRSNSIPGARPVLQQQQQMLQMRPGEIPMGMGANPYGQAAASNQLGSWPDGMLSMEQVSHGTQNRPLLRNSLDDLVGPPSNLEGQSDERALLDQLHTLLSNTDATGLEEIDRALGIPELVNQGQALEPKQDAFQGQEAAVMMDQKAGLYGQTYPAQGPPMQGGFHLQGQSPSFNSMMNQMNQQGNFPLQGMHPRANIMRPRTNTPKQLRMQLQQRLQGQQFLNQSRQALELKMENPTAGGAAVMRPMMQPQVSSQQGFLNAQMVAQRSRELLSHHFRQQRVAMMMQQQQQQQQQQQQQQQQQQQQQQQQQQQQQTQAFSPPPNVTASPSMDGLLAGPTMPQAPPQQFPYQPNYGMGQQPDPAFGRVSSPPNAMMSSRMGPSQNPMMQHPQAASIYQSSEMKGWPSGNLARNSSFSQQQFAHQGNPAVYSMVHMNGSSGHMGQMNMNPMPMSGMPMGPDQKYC
Sequence of Nuclear receptor subfamily 5 group A member 2 (Homo sapiens) (O00482 whole entry, looked up): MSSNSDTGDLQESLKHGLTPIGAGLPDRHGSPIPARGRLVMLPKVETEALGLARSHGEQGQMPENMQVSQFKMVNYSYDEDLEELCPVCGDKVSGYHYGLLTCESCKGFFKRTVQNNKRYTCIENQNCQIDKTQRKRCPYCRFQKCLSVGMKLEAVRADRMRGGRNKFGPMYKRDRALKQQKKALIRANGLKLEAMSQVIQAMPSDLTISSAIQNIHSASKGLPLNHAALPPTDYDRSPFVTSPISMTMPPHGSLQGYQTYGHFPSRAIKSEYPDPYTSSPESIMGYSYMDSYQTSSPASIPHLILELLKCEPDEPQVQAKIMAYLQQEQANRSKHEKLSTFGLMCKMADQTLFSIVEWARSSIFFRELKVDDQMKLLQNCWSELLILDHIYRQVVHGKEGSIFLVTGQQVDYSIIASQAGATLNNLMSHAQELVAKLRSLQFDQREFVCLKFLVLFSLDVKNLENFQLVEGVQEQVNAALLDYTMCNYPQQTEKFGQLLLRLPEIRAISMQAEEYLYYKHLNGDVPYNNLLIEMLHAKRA
Sequence of Nuclear receptor coactivator 1 (Homo sapiens) (Q15788 whole entry, looked up, the tested form may be a part): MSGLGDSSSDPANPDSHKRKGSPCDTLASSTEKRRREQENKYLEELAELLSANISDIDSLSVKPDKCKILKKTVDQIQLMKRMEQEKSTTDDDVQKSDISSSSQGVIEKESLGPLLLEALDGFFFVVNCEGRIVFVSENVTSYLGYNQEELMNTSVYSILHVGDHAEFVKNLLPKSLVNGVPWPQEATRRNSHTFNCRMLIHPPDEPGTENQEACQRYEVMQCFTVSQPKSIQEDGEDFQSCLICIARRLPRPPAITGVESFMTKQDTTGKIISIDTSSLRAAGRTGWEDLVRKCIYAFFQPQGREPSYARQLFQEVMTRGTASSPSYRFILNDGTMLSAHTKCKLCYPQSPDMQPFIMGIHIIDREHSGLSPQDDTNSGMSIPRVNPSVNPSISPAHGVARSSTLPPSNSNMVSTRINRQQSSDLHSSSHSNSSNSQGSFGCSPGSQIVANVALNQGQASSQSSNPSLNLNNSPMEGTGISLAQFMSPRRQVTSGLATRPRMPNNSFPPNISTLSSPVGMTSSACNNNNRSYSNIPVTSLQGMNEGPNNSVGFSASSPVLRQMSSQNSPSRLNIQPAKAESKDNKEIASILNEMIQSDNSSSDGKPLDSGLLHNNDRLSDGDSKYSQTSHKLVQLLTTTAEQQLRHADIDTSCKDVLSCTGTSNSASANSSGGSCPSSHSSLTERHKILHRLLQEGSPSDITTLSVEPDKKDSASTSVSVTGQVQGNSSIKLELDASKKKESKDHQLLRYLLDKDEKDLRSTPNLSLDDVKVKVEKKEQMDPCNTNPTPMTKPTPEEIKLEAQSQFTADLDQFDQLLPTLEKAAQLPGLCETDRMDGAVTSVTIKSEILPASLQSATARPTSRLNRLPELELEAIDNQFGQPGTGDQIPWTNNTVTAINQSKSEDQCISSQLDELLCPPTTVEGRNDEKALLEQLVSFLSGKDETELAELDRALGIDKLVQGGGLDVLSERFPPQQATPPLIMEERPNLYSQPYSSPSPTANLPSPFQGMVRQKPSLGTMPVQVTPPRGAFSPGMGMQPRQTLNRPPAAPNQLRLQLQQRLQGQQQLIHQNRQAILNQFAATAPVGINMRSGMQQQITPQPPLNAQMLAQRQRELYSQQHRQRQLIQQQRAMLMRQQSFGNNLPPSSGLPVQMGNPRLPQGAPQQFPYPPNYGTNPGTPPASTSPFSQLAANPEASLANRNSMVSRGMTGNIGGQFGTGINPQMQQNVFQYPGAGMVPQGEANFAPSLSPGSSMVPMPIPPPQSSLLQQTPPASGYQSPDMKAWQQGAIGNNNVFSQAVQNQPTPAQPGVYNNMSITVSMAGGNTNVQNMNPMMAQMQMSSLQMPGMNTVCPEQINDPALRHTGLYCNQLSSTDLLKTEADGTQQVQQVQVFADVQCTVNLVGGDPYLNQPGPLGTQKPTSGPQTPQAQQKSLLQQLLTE
Sequence of Photoreceptor-specific nuclear receptor (Homo sapiens) (Q9Y5X4 whole entry, looked up): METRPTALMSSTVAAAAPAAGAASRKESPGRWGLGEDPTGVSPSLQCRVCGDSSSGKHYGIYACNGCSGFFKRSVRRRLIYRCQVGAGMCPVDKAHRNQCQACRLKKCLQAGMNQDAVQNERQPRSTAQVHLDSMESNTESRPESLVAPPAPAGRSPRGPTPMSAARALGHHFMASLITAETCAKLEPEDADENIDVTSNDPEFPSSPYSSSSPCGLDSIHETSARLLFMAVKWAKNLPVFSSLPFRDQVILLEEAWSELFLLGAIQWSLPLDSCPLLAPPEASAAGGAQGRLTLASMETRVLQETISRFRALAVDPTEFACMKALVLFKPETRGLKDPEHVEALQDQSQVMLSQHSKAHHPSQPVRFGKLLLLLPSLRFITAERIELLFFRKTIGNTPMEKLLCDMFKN
Sequence of COUP transcription factor 2 (Homo sapiens) (P24468 whole entry, looked up): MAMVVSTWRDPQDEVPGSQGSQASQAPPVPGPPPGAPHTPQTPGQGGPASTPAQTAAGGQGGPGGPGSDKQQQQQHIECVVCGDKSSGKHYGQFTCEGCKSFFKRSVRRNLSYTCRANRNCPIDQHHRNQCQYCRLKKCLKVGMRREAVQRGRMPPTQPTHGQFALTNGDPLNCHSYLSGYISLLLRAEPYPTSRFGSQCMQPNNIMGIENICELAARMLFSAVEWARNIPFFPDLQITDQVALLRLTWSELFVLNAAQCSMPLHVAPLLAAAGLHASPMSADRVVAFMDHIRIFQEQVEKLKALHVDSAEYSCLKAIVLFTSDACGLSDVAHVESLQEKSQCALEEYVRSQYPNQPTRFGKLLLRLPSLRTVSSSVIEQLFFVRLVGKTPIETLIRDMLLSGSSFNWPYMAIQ
Sequence of Galanin receptor type 2 (Homo sapiens) (O43603 whole entry, looked up): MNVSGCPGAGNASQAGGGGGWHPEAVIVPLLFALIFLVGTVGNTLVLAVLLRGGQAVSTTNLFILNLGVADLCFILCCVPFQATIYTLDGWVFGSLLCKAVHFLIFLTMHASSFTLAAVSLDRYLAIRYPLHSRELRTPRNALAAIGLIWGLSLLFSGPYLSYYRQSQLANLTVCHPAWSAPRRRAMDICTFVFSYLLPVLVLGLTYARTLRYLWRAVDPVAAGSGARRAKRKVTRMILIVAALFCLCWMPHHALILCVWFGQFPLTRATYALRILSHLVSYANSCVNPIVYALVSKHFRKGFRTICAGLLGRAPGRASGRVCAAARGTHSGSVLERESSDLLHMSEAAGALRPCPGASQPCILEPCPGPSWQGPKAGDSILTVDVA

As usually defined, the inhibition is the drop in the measured response relative to a control, in per cent. In the case of `c1cnc2ccc(-n3ccnc3)cc2c1`, the inhibition in assay [1] was 24.2%; in [2], 23.8%; in [3], 19.9%; in [4], 22.4%.
Regarding `COc1cc(C(=O)OCC(=O)Nc2sccc2C(N)=O)cc(OC)c1OC`, the inhibition was 42.7% in assay [1], 10.3% in assay [2], -42.7% in assay [3] and 5.18% in [4].
Take `Cc1ccc2nc(-c3ccncc3)c(NC3CCCC3)n2c1`: the inhibition is 38.8% in [1], 29.2% in assay [2], 27.3% in assay [3] and 25.7% (active) in assay [4].
The matching figures for `CCOC(=O)c1cc2sccc2n1CC(=O)N1CCc2ccccc21`: 43.4% (active), 29.2%, 31.8% and 31.3% (active).
As for `NC(=O)c1cc(Sc2ccccc2)nc2ccccc12`, the inhibition is 38% in assay [1], 16.6% in assay [2], 34.4% in [3] and 16% in assay [4].
Turning to `O=[N+]([O-])c1ccc(O)c(/C=N/Nc2ccccn2)c1`, the inhibition is 56.8% (active) in assay [1], 41.6% (active) in assay [2], 60.6% (active) in [3] and 37.1% (active) in [4].
On the same counts, the results for `CCCC(=O)NC(c1ccccc1OC)c1ccc2cccnc2c1O` (centres undefined) are 61.1% (active), 37.8% (active), 52.2% (active) and 41.9% (active).
For the compound `Cc1ccc(C)c(NC(=O)c2ccccc2NS(=O)(=O)c2cc([N+](=O)[O-])ccc2C)c1`, the inhibition in assay [1] is 20.5%; in assay [2], 25.5%; in assay [3], 21%; in assay [4], 22%.
For `CCCCNc1nc2c(c(=O)n(C)c(=O)n2C)n1Cc1cccc(OC)c1`, the inhibition in assay [1] is 11.7%; in assay [2], 25.3%; in assay [3], 16.8%; in assay [4], 26.6% (active).
Take `CC#CC[N+](C)(C)CCCCCCCCCCCC`: the inhibition in assay [1] is 32.2%; in assay [2], 39.2% (active); in assay [3], 22.1%; in assay [4], 32.1% (active); in assay [5], 33% (active); in assay [6], 65.2% (active). Also, the results for the inhibition in assay [7] and in [8] were 65.9% (active) and 63.5% (active), respectively.
Turning to `COc1ccc(Nc2ncnc3ccc(Br)cc23)c(OC)c1`, the inhibition was 67.1% (active) in assay [1]; 9.75% in assay [2]; 68.4% (active) in assay [3]; 8.18% in assay [4]; 85.3% (active) in [9]; 75.5% (active) in [10]. Also, the inhibition in assay [5] is 86% (active); in assay [6], 47.3% (active); in assay [7] it was 79.2% (active); in [8], 30.8% (active); in assay [11], 32.4%; in [12], 93.8% (active). Moreover, the inhibition in assay [13] was 7.13%; in [14], 11.9%.
Take `CC[C@H]1CN2CCc3cc(OC)c(OC)cc3[C@@H]2C[C@@H]1C[C@H]1NCCc2cc(OC)c(OC)cc21`: the inhibition in assay [15] was 102% (active); in assay [16] it was 92.8% (active); in [1] it was 98.3% (active); in assay [2] it was 97.2% (active); in assay [3], 92.6% (active); in assay [4] it was 96.4% (active). Besides, the inhibition was 30.7% (active) in assay [17]; -0.09% in [18]; 97.8% (active) in assay [9]; 99.2% (active) in assay [10]; 94.6% (active) in assay [5]; 109% (active) in [6]. For the same compound, the inhibition in assay [7] is 97.7% (active); in [8], 96.4% (active).
Regarding `CCCCCCCn1c2c(c(=N)c3ccccc31)CCC2`, the inhibition in assay [1] is 71.2% (active); in [2] it was 79.5% (active); in [3], 61.5% (active); in assay [4], 79.1% (active); in [5], 70.8% (active); in [6] it was 111% (active). In addition, the inhibition was 91.2% (active) in assay [7] and 94.7% (active) in assay [8].
Regarding `O=C(N/N=C(\c1ccccc1)c1cccnc1)c1cccc(F)c1`, the inhibition in assay [1] is 37.5%; in assay [2], 31.2% (active); in [3], 31%; in assay [4], 43% (active); in assay [5] it was 84% (active); in [6] it was 97.7% (active). For the same compound, the values for the inhibition in assay [7] and in assay [8] were 85.7% (active) and 58.5% (active), respectively.
Regarding `Cc1oc2c(F)c(F)c(F)c(F)c2c1S(=O)(=O)Nc1cccc(C(F)(F)F)c1`, the inhibition in [1] was -6.6%; in assay [2], 11.6%; in [3], 12.8%; in assay [4] it was 4.85%; in [9], 100% (active); in assay [10], 93.3% (active).
Regarding `CC(NC(=O)Nc1nnc(C(F)(F)F)s1)(C(F)(F)F)C(F)(F)F`, the inhibition in assay [1] is 52.9% (active); in [2], 72% (active); in assay [3] it was 37.6%; in assay [4], 79.1% (active); in assay [5] it was 74.9% (active); in [6], 99.7% (active). Moreover, the inhibition in assay [7] was 89.4% (active); in assay [8], 93% (active).
As for `O=C1C(Nc2ccccc2)=C(N2CCCCC2)C(=O)c2ccccc21`, the inhibition is 19.4% in assay [1]; 39.6% (active) in [2]; 44.4% in [3]; 35.9% (active) in [4]; -2.41% in assay [5]; 22.5% in [6]. Also, the inhibition is 6.41% in assay [7] and 12.1% in assay [8].
Regarding `CC[C@H]1CN2CCc3cc(OC)c(OC)cc3C2C[C@@H]1C[C@H]1NCCc2cc(OC)c(OC)cc21` (some centres undefined), the inhibition in [1] is 97.5% (active); in [2] it was 96% (active); in assay [3] it was 91.5% (active); in [4], 94.6% (active); in [5] it was 95.7% (active); in assay [6], 110% (active). The values for the inhibition in assay [7] and in assay [8] were 98% (active) and 97.2% (active), respectively.
On to `CCOC(=O)C(C(C)=O)c1c(Br)c(O)c(O)c2c(C(=O)c3ccc(C)cc3)coc12` (centres undefined), for which the inhibition was 57.6% (active) in assay [1]; 12.5% in assay [2]; 12.7% in assay [3]; 31.2% (active) in [4]; 60.4% (active) in assay [5]; 94.8% (active) in assay [6]. In addition, the figures for the inhibition in [7] and in [8] were 83.7% (active) and 81.6% (active), respectively.
Take `COc1ccc(C)cc1N=Nc1ccc(O)c2ncccc12`: the inhibition was 9.14% in assay [1], -10.3% in [2], -18.4% in assay [3] and 0.73% in assay [4].
As to `Cc1ccsc1C(=O)OCC(=O)c1cc(C)n(CC2CCCO2)c1C` (centres undefined), the inhibition in assay [1] was 73.4% (active); in [2], 65.6% (active); in assay [3] it was 49.5% (active); in assay [4], 44.4% (active); in assay [9], 70.8% (active); in assay [10], 50.3%. The inhibition in assay [5] is 66.9% (active); in assay [6] it was 15.3%; in assay [7], 61.6% (active); in assay [8], 39.8% (active); in assay [11], 59.5% (active); in [12], 85% (active). Moreover, the values for the inhibition in assay [13] and in assay [14] were 78.4% (active) and 97.7% (active), respectively.
